Compound activity from PubChem.
PP5 inh – PP5 (human) phosphatase inhibition; 320,000 compounds, 0.18% hits; purified PP5c, OMFP substrate fluorescence; AID 1987; inhibition, % at 6.7 µM; P53041;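 active means inhibition above the campaign's mean inhibition across all tested compounds plus 3 SD, cut at about 9.5% in these data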;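 further: 0% = DMSO only and 100% = 100 µM cantharidin control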
PP1 inh – blocks human PP1-alpha phosphatase, a PP5 counter-screen. P62136. purified PP1alpha, OMFP fluorescence. inhibition, % at 6.7 µM. 320,000 compounds, 0.9% hits. AID 2235;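 active means inhibition above the mean inhibition of all tested compounds plus 3 SD, computed separately for each screening campaign, cut at about 15% in these data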
Target sequence (P62136 whole entry, looked up): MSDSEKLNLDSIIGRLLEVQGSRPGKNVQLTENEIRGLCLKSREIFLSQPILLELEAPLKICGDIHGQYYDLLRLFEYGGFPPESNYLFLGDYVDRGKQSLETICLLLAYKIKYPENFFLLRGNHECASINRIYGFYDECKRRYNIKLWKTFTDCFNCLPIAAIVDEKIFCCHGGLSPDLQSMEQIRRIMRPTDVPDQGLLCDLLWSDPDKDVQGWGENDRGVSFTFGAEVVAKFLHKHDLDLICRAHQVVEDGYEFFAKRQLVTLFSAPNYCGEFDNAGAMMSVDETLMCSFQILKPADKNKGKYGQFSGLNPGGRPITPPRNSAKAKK
Calb FLC – C. albicans growth modulation with fluconazole; C. albicans CaCi-2 (fluconazole-resistant clinical isolate) + fluconazole, Alamar Blue growth, 48 h; growth inhibition, % (no concentration beside the values); 300,000 compounds, 0.57% hits;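 active means growth inhibition above about 58% in most replicates, limit read from the data, passing the limit was not always enough; inconclusive means exactly half the replicates above a set limit; inactive means most replicates below a set limit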;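 further: all wells also contain fluconazole at 8 µg/ml as a sub-toxic cotreatment; 0% = median of DMSO wells and 100% = median of geldanamycin control wells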
Beta apoptosis – beta cell apoptosis inhibition; INS-1E cytokine-induced death, ATP luminescence, 48 h; percent of positive-control rescue, neutral wells zero; 300,000 compounds, 0.8% hits; protection from apoptosis, % (test concentration not listed);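 active means Every replicate reaches about 75%, or at least half do and their mean reaches it too, limit read from the data; inconclusive means At least half of replicates reach the limit but their mean does not; inactive means Under half of replicates reach the limit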;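 further: 0% = cytokine-treated negative control wells and 100% = positive control rescue; higher means more ATP so stronger rescue from cytokine killing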
CSC inhib – cancer stem cell inhibition; cancer stem cell-like cells viability, luminescence; AID 2717; inhibition, % at 7.5 µM; 300,000 compounds, 1.1% hits; in the data active means inhibition above about 75%; inconclusive means no clear call, values can overlap the other calls; tested in HMLE shEcad cells
Mdm2-MdmX inh – human Mdm2/MdmX binding inhibition. O15151+Q00987. SaOS-2 split-luciferase Mdm2/MdmX complementation, luminescence. inhibition, % at 8 µM. 330,000 compounds, 3% hits;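 active means inhibition of at least 50% at 8 µM in the primary screen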
* hit, by the source's call. An excerpt weighted towards active compounds, which were near 4.9% of everything screened.

What do the screens show for `COc1ccc(/C=C\C(=O)NCC(=O)N/N=C/c2ccc(O)cc2O)cc1`?
PP5 inh: 0.1; PP1 inh: -1.6; Calb FLC: 4.3; Beta apoptosis: 7.0; CSC inhib: 47.3; Mdm2-MdmX inh: 13.0

What do the screens show for `COc1ccc(-c2cc(C#N)nc(NN)n2)cc1`?
PP5 inh: 2.2; PP1 inh: 5.3; Calb FLC: -21.0; Beta apoptosis: -1.5; CSC inhib: 3.4; Mdm2-MdmX inh: 10.3

How did O=C(c1ccc(Br)c([N+](=O)[O-])c1)N1CCN(Cc2ccccc2)CC1 do in these assays?
PP5 inh: -0.6; PP1 inh: -3.2; Calb FLC: 4.6; CSC inhib: -9.2; Mdm2-MdmX inh: 28.1

How did Cc1cccc(NC(=O)COC(=O)CN2CCCCCC2=O)c1C do in these assays?
Beta apoptosis: -2.6; CSC inhib: -7.9; Mdm2-MdmX inh: -17.7

Results for C/C(=N\Nc1nc2ccccc2s1)c1ccc(Br)s1 ?
PP5 inh: 5.0; PP1 inh: 3.1; Calb FLC: -73.5; Beta apoptosis: 90.4*; CSC inhib: 83.6*; Mdm2-MdmX inh: 10.0

What do the screens show for `COc1ccc(-c2cc(C(=O)OCC(=O)c3c(N)n(C)c(=O)n(C)c3=O)c3ccccc3n2)cc1`?
PP5 inh: 0.6; PP1 inh: -1.2; Calb FLC: -6.7; Beta apoptosis: 14.4; CSC inhib: 4.7; Mdm2-MdmX inh: 49.6

How did O=C(Nc1cccc(Cl)c1)Nc1sccc1-c1nc2ccccc2s1 do in these assays?
PP5 inh: 1.0; PP1 inh: 10.8; Calb FLC: -6.1; Beta apoptosis: 8.3; CSC inhib: 76.0*; Mdm2-MdmX inh: -33.5

Results for Cc1cc(OCC(=O)Nc2ccc(S(=O)(=O)NC3=NCCCCC3)cc2)c(C(C)C)cc1Cl ?
PP5 inh: 5.2; PP1 inh: 7.4; Calb FLC: 4.3; Beta apoptosis: -1.9; CSC inhib: 85.0*; Mdm2-MdmX inh: 21.5

What do the screens show for `Cc1ccc(-c2cc(C(=O)N/N=C/C=C/c3ccccc3)n[nH]2)s1`?
PP5 inh: 7.6; PP1 inh: 15.4*; Calb FLC: 6.4; Beta apoptosis: 33.7; CSC inhib: 65.5; Mdm2-MdmX inh: 27.1

Results for CCOC(=O)c1cnc2ccc(OCC)cc2c1NCc1ccccc1OC ?
PP5 inh: 0.4; PP1 inh: -0.7; Calb FLC: 8.0; Beta apoptosis: 22.8; CSC inhib: 76.0*; Mdm2-MdmX inh: 42.3

Results for CC(=O)N1CCN(S(=O)(=O)c2ccc(S(=O)(=O)NCC(C)C)cc2)CC1 ?
PP5 inh: -5.2; PP1 inh: 15.9*; Calb FLC: -5.0; Beta apoptosis: -10.6; Mdm2-MdmX inh: -16.7

What do the screens show for `CCC(C)n1cnc2c(c1=O)c1nc3ccccc3nc1n2Cc1ccc(OC)cc1` (configuration not stated)?
PP5 inh: 2.2; PP1 inh: 3.4; Calb FLC: 98.0*; Beta apoptosis: -1.6; CSC inhib: 3.7; Mdm2-MdmX inh: 8.2

How did COC(=O)c1[nH]c2c(c1C)C(=O)CC(c1ccc(OC)c(OC)c1)C2 (configuration not stated) do in these assays?
PP5 inh: 0.5; PP1 inh: 1.5; Calb FLC: -2.1; Beta apoptosis: -0.2; CSC inhib: 4.7; Mdm2-MdmX inh: 7.8

How did CCCN(CCC)Cc1c(C(=O)N/N=C/c2c[nH]c3ccccc23)nnn1-c1nonc1N do in these assays?
PP5 inh: 4.8; PP1 inh: 3.7; Calb FLC: inconclusive; Beta apoptosis: 5.1; Mdm2-MdmX inh: -13.6

What do the screens show for `Cc1noc(C)c1CSCC(=O)N(CC(C)C)c1c(N)n(Cc2ccccc2)c(=O)[nH]c1=O`?
PP5 inh: -1.2; PP1 inh: -3.1; Calb FLC: 0.3; Beta apoptosis: -3.1; CSC inhib: -7.0; Mdm2-MdmX inh: 19.7

How did Cc1nnc(-c2ccc(Oc3ccc(Br)cc3)c([N+](=O)[O-])c2)o1 do in these assays?
PP5 inh: 3.2; PP1 inh: 5.2; Calb FLC: 3.6; Beta apoptosis: 0.3; CSC inhib: 139.1*; Mdm2-MdmX inh: 3.0
